# High-throughput results as filed in PubChem BioAssay.
# Sampled rows, rich in hits. Any-hit rate of the full collection: about 3.5%.
# Rv3671c inh – inhibits the M. tuberculosis serine protease Rv3671c; 320,000 tested, 0.048% active; inhibition, % at 5.96 µM; P9WHR9; AID 2606; in the data active means inhibition above about 38%;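 further: extracellular domain of Rv3671c used as enzyme; 0% = enzyme with DMSO and 100% = no enzyme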
# Target sequence (P9WHR9 whole entry, looked up, the tested form may be a part): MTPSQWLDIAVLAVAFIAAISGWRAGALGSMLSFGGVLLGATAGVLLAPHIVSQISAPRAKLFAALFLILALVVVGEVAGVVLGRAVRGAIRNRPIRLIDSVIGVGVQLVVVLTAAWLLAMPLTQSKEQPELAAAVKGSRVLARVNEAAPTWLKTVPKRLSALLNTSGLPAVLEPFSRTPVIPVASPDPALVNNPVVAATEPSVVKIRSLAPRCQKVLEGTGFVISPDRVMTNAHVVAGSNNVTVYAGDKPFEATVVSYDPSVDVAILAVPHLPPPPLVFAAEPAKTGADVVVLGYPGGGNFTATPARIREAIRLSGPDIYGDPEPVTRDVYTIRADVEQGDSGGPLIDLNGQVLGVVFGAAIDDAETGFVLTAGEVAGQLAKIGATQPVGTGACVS
# Mtb bLac sens – beta-lactam sensitization of Mtb H37Rv; M. tuberculosis H37Rv growth with meropenem, percent inhibition; inhibition, % at 25 µM; 330,000 tested, 0.27% active; AID 434955; call rule not given here;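 further: growth measured after seven days incubation then overnight dye step; 0% = bacteria only wells and 100% = bacteria with antibiotic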
# FBA Mtb inh – inhibitors of M. tuberculosis fructose-bisphosphate aldolase; P9WQA3; purified M. tuberculosis FBA, fluorescence read-out; inhibition, % at 1 µM; 360,000 tested, 2.3% active; in the data active means inhibition above about 27%;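 further: 0% = vehicle and 100% = reference inhibitor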
# GDH-TPI inh – inhibits GDH-TPI coupling enzymes, artifact for Mtb FBA screen. GDH-TPI coupled enzyme counterscreen, NADH absorbance. inhibition, % at 4.8 µM. 360,000 tested, 1.2% active. AID 588335; in the data active means inhibition above about 30%;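 further: 0% = DMSO wells and 100% = wells lacking the enzyme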
# Mtb UGM inh – blocks M. tuberculosis UGM enzyme; P9WIQ1; purified UGM, fluorescence polarization probe displacement; inhibition, % at 10 µM; 320,000 tested, 0.06% active; AID 504406; in the data active means inhibition above about 10%, passing the limit was not always enough; inconclusive means no clear call, values can overlap the other calls
# The depositor's hits bear a star; ? = inconclusive; . = no result shown; + = active, no number.
SMILES,Rv3671c inh,Mtb bLac sens,FBA Mtb inh,GDH-TPI inh,Mtb UGM inh
O=C(CCN1C(=O)c2cccc3cccc(c23)C1=O)Nc1ccccc1,-0.9,-7.8,7.5,1.9,0.2
O=C1NC(=S)S/C1=C\c1cccc([N+](=O)[O-])c1,.,.,-4.5,32.6*,.
O=C(CNCc1cccnc1)Nc1cc(C(F)(F)F)ccc1N1CCOCC1,1.2,-7.3,2.0,12.6,2.2
CSC[C@H](NC(=O)COc1cc2c(c3oc(=O)cc(C)c13)CCC(C)(C)O2)C(=O)O,4.8,-2.8,+,6.6,0.4
CCCCNC(=O)C1(C)CCN1C(=O)c1sccc1C (stereo not drawn),.,.,1.5,4.0,.
NC(=O)Cn1cc(C=C2C(=O)NC(=O)NC2=O)c2ccccc21,.,-9.6,-0.7,3.7,29.6*
CCOC(=O)c1sc(-c2ccc(Cl)cc2)nc1O,-6.6,10.1,1.8,-7.7,-0.5
COc1ccc(/C=C/S(=O)(=O)NCc2ccccc2)cc1OC,-8.9,-0.7,2.2,4.7,0.8
Cc1cc(=O)oc2c(CN3CCOCC3)c(O)ccc12,.,.,.,37.5*,.
CCc1cc2c(CN3CCN(CCO)CC3)cc(=O)oc2cc1O,-3.5,-1.1,186.5*,21.3,0.1
CCOc1ccc(NC(=O)CN2CCN(CC(=O)Nc3cccc(F)c3)CC2)cc1,-0.6,-8.6,152.5*,-6.8,-0.6
O=C(c1ccc(CS(=O)c2cccc(Cl)c2)o1)N1CCCCCC1 (stereo not drawn),8.7,2.4,2.1,-1.5,0.9
Cc1c(NC(=O)Nc2cc(F)c(F)cc2Cl)c(=O)n(-c2ccccc2)n1C,3.9,7.1,0.6,-0.8,-0.4
Cc1cc(=O)oc2cc3c(cc12)CCCN3,4.4,-4.0,+,16.5,-2.1
Cc1nn(Cc2ccc([N+](=O)[O-])cc2)c(=O)n1-c1cccc(Cl)c1,-2.2,-5.2,0.3,23.2,-1.1
CCn1c(=N)c(C(=O)NC)cc2c(=O)n3cccc(C)c3nc21,.,.,+,10.7,.
C=CCSc1nnc(-c2nnc(SCC=C)n2-c2ccccc2)n1-c1ccccc1,-1.6,1.6,0.3,-2.5,1.1
Cc1cccc(NC(=O)C2CCN(S(=O)(=O)c3c(C)noc3/C=C/c3ccco3)CC2)n1,-14.1,73.8,-2.3,15.1,0.1
CC(C)(C)c1ccc(/C=C(\C#N)C(=O)NCCN2CCOCC2)cc1,11.9,-2.1,2.1,5.6,0.6
N#Cc1c(C(F)(F)F)cc(-c2ccc(F)cc2)[nH]c1=O,-5.3,-0.8,141.9*,7.3,1.3
CCN(CC)c1ccc(C=Nc2ccccc2C)c(O)c1,5.7,-3.5,2.5,37.4*,-0.9
COc1ccc(C(=O)/C=C/Nc2cc(C)on2)cc1,-2.4,0.1,0.3,41.0*,-1.1
COc1ccc(CNC(=O)C2CCN(S(=O)(=O)c3c(C)noc3/C=C/N(C)C)CC2)cc1,-14.9,88.2,8.8,45.0*,3.3
C=CCNC(=O)c1c(N)n(-c2ccc3c(c2)OCO3)c2nc3ccccc3nc12,-2.6,-0.9,0.2,15.0,-1.2
O=C1CS/C(=N/N=C/c2ccco2)N1Cc1ccc(F)cc1,9.9,0.5,-1.5,37.9*,2.5
SMILES,Rv3671c inh,Mtb bLac sens,FBA Mtb inh,GDH-TPI inh,Mtb UGM inh
COc1ccc(-c2cc(-c3ccco3)[nH]c(=O)c2C#N)cc1,9.2,-3.6,123.0*,22.1,0.2
COc1ccccc1NC(=O)N1CCOCC1,6.7,6.4,0.5,0.6,-0.9
O=C(/C=C/c1cccs1)Nc1nncs1,1.9,-7.8,-6.1,69.6*,3.0
CCc1cc2c(CN3CCN(C)CC3)cc(=O)oc2cc1O,5.4,5.2,+,11.0,-0.6
O=C(O)c1ccc(N=c2oc3cc(O)ccc3cc2C(=O)NCc2ccccc2)cc1,-58.1,4.6,+,13.3,3.0
CCCCN(CC)C(=O)c1cc2c(=O)[nH]c3ccc(C)cc3c2s1,.,3.5,12.0,9.2,-0.5
CC1OC(CC(=O)O)CC2=C1C(=O)c1c(O)cccc1C2=O (stereo not drawn),.,.,-1.7,12.1,.
C=C1N(c2cccc(Cl)c2)C(=O)OC1(C)C,0.1,3.2,-3.7,-8.4,0.1
Cc1ccc2c(c1)COc1c3ccc(C(=O)NCCO)cc3nn1-2,-2.1,13.0,32.3*,16.4,1.2
CCCCNc1c(-c2cccc(-c3cc(C(C)=O)cs3)c2)nc2cc(C)ccn12,6.2,18.7,2.6,32.8*,0.1
O=C1NC(=O)C(c2cccs2)(c2cccs2)N1,3.2,4.3,-1.5,-11.7,5.4
Cc1cccc(NC(=O)[C@@H]2CCCN2C(=O)OC(C)(C)C)c1,-0.2,-12.0,-2.0,4.5,4.6
C=CCn1c(NC(=O)c2ccc(Br)o2)c(C(=O)OCC)sc1=S,2.2,3.9,7.0,20.4,-1.4
CCn1c(NC(=O)c2ccccc2F)c(-c2cccs2)c(=O)c2ccccc21,-0.6,0.5,5.0,13.2,-3.1
Cc1ccc(C(=O)CSc2nc(-c3ccccc3)ccc2C#N)cc1,-3.5,2.9,0.8,3.1,1.2
Cn1c(O)c(C=NC2CCCCCC2)c(=O)[nH]c1=S,-5.4,-1.1,-7.8,31.7*,-0.9
COC1=C/C(=C/c2c(N)n3c(nc2=O)sc2cc(S(C)(=O)=O)ccc23)C=CC1=O,-15.1,-6.9,-4.6,51.9*,0.0
CCOc1cccc(/C=C/c2cc(C(=O)O)c3ccccc3n2)c1OC,-3.2,1.8,-7.5,48.1*,3.5
CC(C)[C@H](NC(=O)[C@H](CC(=O)O)NC(=O)[C@H](CCCCN)NC(=O)[C@@H](N)CCCN=C(N)N)C(=O)N[C@@H](Cc1ccc(O)cc1)C(=O)O,-8.8,-8.1,.,.,-1.4
C=CCNC(=O)NC(=O)COC(=O)c1nc2nccc(C)n2n1,5.1,1.2,-1.4,8.0,0.2
CN(C)c1ccc(NC(=O)CCN2CCN(c3ccccn3)CC2)cc1,-14.1,3.5,0.9,6.6,0.0
CCC(=O)Nc1ccc(-c2nnc(-c3ccccc3)o2)cc1,1.6,33.6,+,0.8,-1.2
N#C/C(=C/c1ccc(Br)o1)C(N)=O,4.3,0.6,0.2,44.6*,-0.4
S=c1[nH]nc(-c2cc3ccccc3o2)n1Cc1ccccc1,-1.8,4.0,132.1*,19.8,0.6
COC(=O)C(Oc1ccc2c(-c3ccc(OC)cc3)cc(=O)oc2c1)c1ccccc1 (stereo not drawn),0.9,95.3,-6.0,7.8,5.7
